Screening data (PubChem)
GBA enhancer = enhancers of human beta-glucosidase activity in Gaucher fibroblasts; L444P Gaucher fibroblasts, 4-MU-glucoside fluorescence, 3 days; AID 784; activation, % at 10 µM; actives 0.44% (n = 30,000); in the data active = activation above about 65%;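 also: 0% = vehicle wells and 100% = positive control wells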
Target sequence (P04062 whole entry L483P): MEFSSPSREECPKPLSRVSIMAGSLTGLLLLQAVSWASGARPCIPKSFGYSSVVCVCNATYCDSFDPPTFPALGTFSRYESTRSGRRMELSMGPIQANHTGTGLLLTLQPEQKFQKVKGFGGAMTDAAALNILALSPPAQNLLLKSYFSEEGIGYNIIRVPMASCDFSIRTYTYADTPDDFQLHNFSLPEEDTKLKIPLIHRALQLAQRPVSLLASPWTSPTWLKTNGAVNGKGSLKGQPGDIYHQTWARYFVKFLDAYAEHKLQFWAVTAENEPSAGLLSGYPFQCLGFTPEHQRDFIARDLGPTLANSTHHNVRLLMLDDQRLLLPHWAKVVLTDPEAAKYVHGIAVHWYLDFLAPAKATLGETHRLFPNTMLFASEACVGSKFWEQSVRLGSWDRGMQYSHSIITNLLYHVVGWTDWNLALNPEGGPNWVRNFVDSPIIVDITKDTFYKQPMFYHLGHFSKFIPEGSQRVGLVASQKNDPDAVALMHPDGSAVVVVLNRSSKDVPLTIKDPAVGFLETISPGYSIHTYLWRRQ
Numbers without * were called inactive. The full list was thinned out, with hits kept by preference.

For CCOc1ccc(-c2noc(-c3ccncc3)n2)cc1OCC the results were GBA enhancer 228.2*.
Screening Cc1cc(NC(=O)c2sccc2C)n(-c2cccc(Cl)c2)n1 returned GBA enhancer -29.8.
`CCCN(CCC)CCCNC(=O)c1cc2cc3ccc(OC)cc3nc2o1` gave GBA enhancer 47.6.
Screening COc1ccc(C(=O)N(Cc2nc(-c3ccc(C)cc3)no2)C2CCCCC2)cc1OC returned GBA enhancer 16.9.
COc1ccc(C(C(=O)NC2CCCCC2)N2CCC3(CC2)OCCO3)cc1 (configuration not stated) was read as GBA enhancer 0.3.
For Cc1ccc(-n2c(=O)c(C#N)cc3c(=O)n4ccccc4nc32)cc1 the results were GBA enhancer 134.0*.
Screening O=S(=O)(c1ccc(Cl)c(C(F)(F)F)c1)N1CCN(CC(O)COCC2CCCO2)CC1 (configuration not stated) returned GBA enhancer -10.7.
Screening Cc1cc(C)nc(N2CCN(c3nc(C)nc4c3oc3ccccc34)CC2)n1 returned GBA enhancer -7.8.
`O=C(CCN1C(=O)CSC1=O)Nc1ccccc1` gave GBA enhancer -7.0.
Screening COc1ccc(Cl)cc1C(=O)Nn1cnc2ccccc2c1=O returned GBA enhancer -14.8.
Screening Cc1cccc(NC(=O)Cn2c(C)c(C#N)c3ccccc32)c1C returned GBA enhancer -11.9.
Screening COc1cccc(NC(=O)CCS(=O)(=O)c2cccs2)c1 returned GBA enhancer 15.0.
For O=C(Oc1ccccc1)c1cc2ccccc2o1 the results were GBA enhancer -2.8.
For Cc1ccc2c(c1)N(CC(=O)O)C(=O)CO2 the results were GBA enhancer -7.4.
Screening COc1ccc(N(Cc2cc3ccc(C)cc3[nH]c2=O)C(C)=O)cc1 returned GBA enhancer -8.3.
`CCOC(=O)c1ccc(NC(=O)CCC(=O)OC)cc1` gave GBA enhancer -30.7.
`CCCC(=O)n1nc(-c2ccc(OC)cc2)nc1N` gave GBA enhancer 21.0.
`Cc1cc(C)nc(-n2nc(C)cc2NC(=O)c2cc3ccccc3oc2=O)n1` gave GBA enhancer 114.0*.
For CC1Cc2cc(/C(O)=C3/C(=O)C(=O)N(CCCN(C)C)C3c3ccncc3)ccc2O1 (configuration not stated) the results were GBA enhancer 2.8.
COc1cccc(-c2cc(C(F)(F)F)nc(NCc3ccco3)n2)c1 was read as GBA enhancer 105.7*.
Screening CC(C)(NCc1ccccc1Cl)C(=O)O returned GBA enhancer 9.5.
Screening C=CCNC(=O)CCCCC(=O)NCC=C returned GBA enhancer 2.5.
Cc1sc2nc(CN(Cc3cccs3)C(=O)C3CC3)[nH]c(=O)c2c1C was read as GBA enhancer 11.7.
Screening CC(C)COP(=O)(c1ccc(N(C)C)cc1)C(O)c1ccccn1 (configuration not stated) returned GBA enhancer -66.1.
For Cc1[nH]c2ccc(CNS(=O)(=O)c3ccc(S(=O)(=O)N4CCOCC4)cc3)cc2c1C the results were GBA enhancer -27.8.
For COc1cc2cc(CN(Cc3cccnc3)C(=O)NCc3ccccc3)c(=O)[nH]c2cc1OC the results were GBA enhancer 21.8.
Cc1cc(NS(=O)(=O)c2ccc(NC(=O)CCN3C(=O)c4ccccc4C3=O)cc2)no1 was read as GBA enhancer 93.0*.
For COc1ccc(CNC(=O)C(C#N)c2nc3ccccc3nc2N2CCCC2)cc1 (configuration not stated) the results were GBA enhancer -19.8.
For Cc1cc(-c2nnc(SCC(=O)NC3CCCC3)o2)no1 the results were GBA enhancer -13.8.
`Cc1ccc(C)c2[nH]c(=O)c(CN(CCN3CCCC3)C(=O)Nc3cccc(Cl)c3)cc12` gave GBA enhancer -69.2.
Screening CN(C)S(=O)(=O)c1ccc(C(=O)Nc2ccnn2C2CCCCC2)cc1 returned GBA enhancer 2.3.
For CCCCn1c2nc3ccccc3nc2c2c(=O)n(C(C)CC)cnc21 (configuration not stated) the results were GBA enhancer 33.8.
Screening Cc1nc(SCC(=O)Nc2ccccc2)c2oc3ccccc3c2n1 returned GBA enhancer -59.5.
Screening Cc1nc(SCC(=O)Nc2ccc3c(c2)OCCO3)c2oc3ccccc3c2n1 returned GBA enhancer 149.1*.
`Cc1sc2nc(SCC(=O)c3cc(C)n(CC4CCCO4)c3C)n(C(C)C)c(=O)c2c1C` (configuration not stated) gave GBA enhancer 4.7.
For CC(C)(C)N1C(=O)c2ccc(C(=O)O)cc2C1=O the results were GBA enhancer 7.3.
`COc1cccc(NC(=O)C2C3C=CC4(O3)C2C(=O)N(C(C)C)C4C(=O)NC2CCCCC2C)c1` (configuration not stated) gave GBA enhancer 68.2*.
Screening O=C(CCCn1c(=S)[nH]c2cc3c(cc2c1=O)OCO3)N1CCN(c2ncccn2)CC1 returned GBA enhancer 79.3*.
Screening CCN1CCN(c2ccc(-n3c(C)nc4c(cnn4-c4ccccc4Cl)c3=O)cc2)CC1 returned GBA enhancer -20.3.
For CC1CCCCN1CC(=O)Nc1sc2c(c1C#N)CCC2 (configuration not stated) the results were GBA enhancer -15.3.
Cc1cc2ccccc2c(=O)n1CC(=O)NC1CCCCCC1 was read as GBA enhancer -19.6.
Screening CCOc1ccccc1-n1c(SCC(=O)NC2CCCC2)nnc1-c1ccoc1C returned GBA enhancer 5.1.
COc1ccc2nc(NC(=O)C(NS(=O)(=O)c3cccs3)C(C)C)sc2c1 (configuration not stated) was read as GBA enhancer -23.2.
O=C(CN1CCN(c2ccc(F)cc2)CC1)OCc1ccccc1 was read as GBA enhancer -10.2.
Screening COc1ccc(C2=CC(c3ccc(Cl)cc3)n3cnnc3N2)cc1OC (configuration not stated) returned GBA enhancer -7.8.
Screening Cn1c(/C(C#N)=C(\O)c2ccc(S(=O)(=O)N3CCCCC3)cc2)nc2ccccc21 returned GBA enhancer 70.9*.
CCc1nc(SCc2cc(Cl)ccc2OC)n[nH]1 was read as GBA enhancer -19.2.
Cc1nonc1NC(=O)OCCN1CCOC1=O was read as GBA enhancer 88.4*.
Screening COc1ccc(C(=O)n2nc(-c3ccccc3)nc2N)cc1OC returned GBA enhancer 70.9*.
For Cc1ccc(CN(Cc2cc3cccc(C)c3[nH]c2=O)C(=O)N(C)C)cc1 the results were GBA enhancer -11.7.
Screening O=C(Nc1ccccc1)N1CCCC(c2nc(-c3cccs3)no2)C1 (configuration not stated) returned GBA enhancer -16.6.
Screening CCc1nc(SCC(=O)Nc2ccc3c(c2)OCCO3)c2oc3ccccc3c2n1 returned GBA enhancer -131.4.
`COCCCn1c(SCC(=O)OC2CCCCC2)nnc1-c1ccco1` gave GBA enhancer 65.7*.
For CC1=C(C(N)=O)C(c2cccs2)n2nc(-c3cccc(C)c3)nc2N1 (configuration not stated) the results were GBA enhancer 90.9*.
CS(=O)(=O)N(CC(=O)NCCC1=CCCCC1)c1ccc2c(c1)OCO2 was read as GBA enhancer -19.7.
COc1ccc2cc3cc(C(=O)NCCc4ccc(OC)c(OC)c4)oc3nc2c1 was read as GBA enhancer -50.5.
`CCN(CC)S(=O)(=O)c1ccc2oc(SCC3CN=C(c4ccc(OC)cc4)S3)nc2c1` (configuration not stated) gave GBA enhancer 8.2.
For Cc1ccc2nsnc2c1S(=O)(=O)N(Cc1cc2cccc(C)c2[nH]c1=O)CC1CCCO1 (configuration not stated) the results were GBA enhancer -5.2.
COc1cccc(-n2nnc3c(=O)n(Cc4ccccc4Cl)cnc32)c1 was read as GBA enhancer 25.5.
CCC(C)n1cnc2c(c1=O)c1nc3ccccc3nc1n2-c1ccc2c(c1)OCCO2 (configuration not stated) was read as GBA enhancer -87.8.
